From PubChem
HSP90 refold inh = HSP90 inhibitors, primary screen, cell lysate, luminescence; Rabbit reticulocyte lysate, luciferase refolding luminescence, 3 h; inhibition, % at 5.6 µM; AID 1789, 2009; hit rate 0.91% among 290,000;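 active means inhibition above the screen-wide mean plus 3 SD, computed separately per campaign, cut at about 16% in these data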;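 further: inhibitors lower the luminescence because luciferase stays unfolded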
HIF activator = HIF pathway transcriptional activators, primary screen, cell-based, U2OS HRE-luciferase, luminescence | AID 1910, 2009 | U2OS HRE-luciferase reporter; normalized: DMSO 0%, desferrioxamine 100% | activation, % at 7.5 µM (by protocol) | hit rate 0.32% among 300,000;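 active means mean activation of at least 10% of the iron chelator positive control signal, with at least half of replicates also reaching 10%; inconclusive means mean and replicate majority disagree about reaching 10%; inactive means mean and most replicates under 10%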
ARNT-TACC3 inh = disruptors of ARNT/TACC3 protein interaction, primary screen, biochemical, AlphaScreen, single concentration | Transforming acidic coiled-coil-containing protein 3 (Homo sapiens), Q9Y6A5 | AlphaScreen His-ARNT PAS-B/GST-TACC3 binding, luminescence; TACC3 fragment carries E629A point mutation | hit rate 0.66% among 390,000 | inhibition, % at 9.99 µM;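 active means mean inhibition of replicates at least 50% and at least half of replicates each reaching 50%; inconclusive means half or more replicates reach 50% but mean below 50%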
HSF-1 act = HSF-1 activators, primary screen, NIH3T3-HGL cells, MG132 stress, luminescence, single point; NIH3T3-HGL HSF-1 luciferase reporter, 8 h; 100% = twice DMSO control signal; activation, % at 9 µM; hit rate 1.7% among 300,000;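 active means mean replicate activation of at least 50% with a set share of replicates each reaching 50%; inconclusive means only one of those two conditions met; inactive means mean below 50% and too few replicates reaching it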
HSF1 inh = HSF1 inhibitors in luciferase reporter cells, primary screen, cell-based, NIH3T3, luminescence; activity change, negative = inhibition, % at 7.5 µM (by protocol); AID 2098, 2009; hit rate 0.77% among 300,000; NIH3T3-HGL HSE-luciferase, MG132-induced, luminescence 8 h; stronger effect = lower value;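 active means more than half of replicate wells show activity change below -50%, luminescence cut by over half; inconclusive means some wells, but at most half, below -50%; inactive means no replicate well below -50%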;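 further: luciferase reports HSF-1 transcriptional activity via heat shock element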
HSP90 confirm = HSP90 inhibitors, confirmation, cell lysate, luminescence; shares compounds with HSP90 refold inh; rabbit reticulocyte lysate, luciferase refolding luminescence, 3 h; inhibition, % at 5.9 µM; hit rate 64% among 2,300; in the data active means inhibition above about 18%
luciferase ctr = firefly luciferase inhibitors, HSP90 counter-screen, confirmation, artefact control for HSP90 inhibitor project, biochemical, luminescence, triplicate. inhibition, % at 5.9 µM. AID 1847, 2009. hit rate 48% among 2,300. purified native firefly luciferase. shares compounds with HSP90 refold inh;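 active means inhibition above the mean inhibition of all tested sample wells plus 3 SD, cut at about 10% in these data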
Target sequence (P08659 whole entry, looked up): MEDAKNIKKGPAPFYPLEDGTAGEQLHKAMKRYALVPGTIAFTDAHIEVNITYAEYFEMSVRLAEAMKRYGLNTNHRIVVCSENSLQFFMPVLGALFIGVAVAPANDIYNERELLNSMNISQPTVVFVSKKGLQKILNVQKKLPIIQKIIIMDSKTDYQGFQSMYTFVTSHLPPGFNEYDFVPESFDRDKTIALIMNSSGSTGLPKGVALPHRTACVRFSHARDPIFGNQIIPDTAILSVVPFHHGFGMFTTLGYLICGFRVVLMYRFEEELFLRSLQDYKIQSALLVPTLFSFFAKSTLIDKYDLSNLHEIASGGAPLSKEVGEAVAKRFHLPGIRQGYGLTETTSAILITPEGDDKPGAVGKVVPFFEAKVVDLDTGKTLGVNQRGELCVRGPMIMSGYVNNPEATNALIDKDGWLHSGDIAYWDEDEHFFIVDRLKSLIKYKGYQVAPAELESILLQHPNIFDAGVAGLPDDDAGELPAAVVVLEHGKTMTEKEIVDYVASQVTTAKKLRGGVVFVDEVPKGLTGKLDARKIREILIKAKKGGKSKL
Of the large screens only hits and unclear results are named; the others gave an inactive call (follow-up assays come after a bar, where shown). This is a sample that favours compounds with a hit; in the whole collection about 3.1% have one here.

O=C(NCCCN1CCCCCC1)c1ccc(CS(=O)(=O)Cc2ccccc2F)o1	none (no result: HIF activator, HSF-1 act, HSF1 inh)
CCNC(=O)Nc1ccc2c(c1)C(=O)N(C)[C@H]1CC[C@@H](CC(=O)Nc3ccccc3)O[C@@H]1CO2	none (no result: HSP90 refold inh, HIF activator, HSF-1 act, HSF1 inh)
O=C(Nc1ccc(N2CCOCC2)cc1)c1cnsn1	HSP90 refold inh 71 | HSP90 confirm 83 | luciferase ctr 76
Cc1cc(/C=N/NC(=O)c2cccs2)c(C)n1-c1ccccc1	HSP90 refold inh 57, HSF1 inh -69 | HSP90 confirm 71 | luciferase ctr 66
Cc1cccc(/C=N/NC(=O)c2ccc(NC(=O)c3ccccc3C)cc2)n1	none
COc1ccc(NC(=O)c2ccc(COCC(F)(F)C(F)F)cc2)cc1	HSP90 refold inh 18.9 | HSP90 confirm inactive | luciferase ctr inactive
C[C@H]1CN([C@@H](C)CO)C(=O)Cc2cc(NC(=O)Cn3cnnn3)ccc2O[C@H]1CN(C)Cc1ccccc1	none (no result: HSP90 refold inh, HIF activator, HSF-1 act, HSF1 inh)
Cc1cccc(C(=O)n2c(=S)nc3cc(C)ccn32)c1	HSP90 refold inh 18 | HSP90 confirm 57 | luciferase ctr 47
COc1ccc2cc(C(=O)N3CCc4ccccc43)[nH]c2c1	HSP90 refold inh 21.7, HSF-1 act 52.2 | HSP90 confirm inactive | luciferase ctr inactive
O=C(COC(=O)CNC(=O)c1ccccc1F)NCCNC(=O)COC(=O)CNC(=O)c1ccccc1F	none (no result: HSP90 refold inh)
CN(C)C(=O)C[C@@H]1CC[C@H]2[C@@H](COC[C@@H](O)CN2Cc2ccc(C(F)(F)F)cc2)O1	none (no result: HSP90 refold inh, HIF activator, HSF-1 act, HSF1 inh)
Cc1ccc(C(=O)c2c(C)oc3c2C(=O)C(=O)c2ccccc2-3)cc1	none (no result: ARNT-TACC3 inh)
O=C(C[C@H]1CC[C@@H]2[C@H](COC[C@H](O)CN2S(=O)(=O)c2cccc(F)c2)O1)Nc1ccccc1	none (no result: HSP90 refold inh, HIF activator, HSF-1 act, HSF1 inh)
C[C@@H]1CN([C@H](C)CO)C(=O)c2cc(NC(=O)c3ccccc3)ccc2O[C@@H](C)CCCCO[C@@H]1CN(C)S(=O)(=O)c1cccs1	none (no result: HSP90 refold inh, HIF activator, HSF-1 act, HSF1 inh)
COC(=O)c1sc(NC(=S)NC(=O)c2cccc(C)c2)nc1C	HSP90 refold inh 22.3 | HSP90 confirm inactive | luciferase ctr inactive
CC(C)NC(=O)N1C[C@H]2[C@@H](c3ccccc31)[C@H](CO)N2C(=O)c1ccccc1	none (no result: HSP90 refold inh, HIF activator, HSF-1 act, HSF1 inh)
O=C(Nc1ccccc1N1CCOCC1)c1cnccn1	none
O=C(NCCc1ccccc1)c1ccccc1NC(=O)C1CCCCC1C(=O)O (stereo not given)	HSP90 refold inh 47.4 (no result: ARNT-TACC3 inh) | HSP90 confirm inactive | luciferase ctr inactive
CCc1ccc2nc(N(CCN(C)C)C(=O)c3ccc4ncsc4c3)sc2c1	HSP90 refold inh 28 | HSP90 confirm 23 | luciferase ctr 19
COc1ccc(-c2onc3ccc(C(=O)/C=C/N(C)C)cc23)cc1	HSP90 refold inh 30.6 | HSP90 confirm inactive | luciferase ctr inactive
CCCCOc1ccc(S(=O)(=O)N2CCN(C)CC2)cc1	none (no result: HSP90 refold inh)
Cc1ccc2cc(NC(=O)c3ccccc3)ccc2n1	HSP90 refold inh 18.4 | HSP90 confirm inactive | luciferase ctr inactive
Cc1ccc2oc(/N=C(\N)NC(=O)C3CC3)nc2c1	HSP90 refold inh 27 | HSP90 confirm 48 | luciferase ctr 40
COc1ccc(NC(=O)c2cn3c(nc4ccccc43)c(C#N)c2C)cc1	none
CCCCNC(=S)N1CCN(CC)CC1	HSP90 refold inh 52.6 | HSP90 confirm inactive | luciferase ctr inactive
Cc1ccc(CSc2nnc(-c3ccc4c(c3)OCO4)o2)cc1	none
CCOC(=O)c1c(C)n(CCNC(C)=O)c2ccc(O)cc12	none
CC(=O)c1sc(-c2ccc(Cl)cc2)cc1N	HSP90 refold inh 18.0 | HSP90 confirm inactive | luciferase ctr inactive
CS(=O)(=O)N1[C@H](C#N)[C@@H](c2ccc(C#Cc3cccc(F)c3)cc2)[C@H]1CO	none (no result: HSP90 refold inh, HIF activator, HSF-1 act, HSF1 inh)
CO[C@@H]1CN(C)C(=O)c2ccc(NC(=O)Cc3ccccc3)cc2OC[C@H](C)N(C(C)=O)C[C@H]1C	none (no result: HSP90 refold inh, HIF activator, HSF-1 act, HSF1 inh)
CC(C)C(=O)Nc1ccc(NC(=O)c2ccccn2)cn1	HSP90 refold inh 37.4 | HSP90 confirm 37.4 | luciferase ctr 26.6
Cc1cccc(C(=O)O/N=C(\N)c2ccccn2)c1	HSP90 refold inh 61 (no result: ARNT-TACC3 inh) | HSP90 confirm 61 | luciferase ctr 83
Cc1nc(NC(=O)c2ccccc2)sc1-c1csc(NCc2ccco2)n1	HSP90 refold inh 48.3 | HSP90 confirm 28.9 | luciferase ctr inactive
O=C(Nc1ccc(F)c(Cl)c1)c1ccccc1	none (no result: HSP90 refold inh, HIF activator, HSF-1 act, HSF1 inh)
CC(c1ccccc1)C1C(C#N)=C(N)OC2=C1C(=O)CC(C)(C)C2 (stereo not given)	none
Cc1nc(NC(=O)c2cc3ccccc3o2)sc1C	HSP90 refold inh 40 | HSP90 confirm 54 | luciferase ctr 47
COc1ccc2[nH]c(O)c(N=NC(=O)Cc3cccs3)c2c1	HSP90 refold inh 23 | HSP90 confirm inactive | luciferase ctr inactive
C[C@@H]1CN([C@H](C)CO)S(=O)(=O)c2ccc(C3=CCCCC3)cc2O[C@@H]1CN(C)C(=O)c1ccccc1	none (no result: HSP90 refold inh, HIF activator, HSF-1 act, HSF1 inh)
O=C(Cn1nnc(-c2cccs2)n1)NCc1ccccc1	HSP90 refold inh 55.5 | HSP90 confirm inactive | luciferase ctr inactive
O=C(CCCc1ccccc1)Nc1ccc2c(c1)OCCO2	HSP90 refold inh 25.8, HSF-1 act 74.8 | HSP90 confirm 31.9 | luciferase ctr 28.7
C=CCc1cccc(CNc2nc3ccccc3n2C)c1O	none
CCOc1ccccc1N1CCN(Cc2cccc(OC)c2O)CC1	HSF-1 act inconclusive
O=C(Nc1ccc(N2CCOCC2)cc1)c1cnccn1	HSP90 refold inh 46 | HSP90 confirm 67 | luciferase ctr 44
COc1ccccc1N(CC(=O)NC1CCCCC1)S(=O)(=O)c1ccccc1	none (no result: ARNT-TACC3 inh)
Cc1ccc2nc(-c3cc(-c4ccccc4)no3)cn2c1	HSP90 refold inh 25.4 | HSP90 confirm 68.6 | luciferase ctr 57.8
Cc1ccc(C(=O)O/N=C(\N)c2ccccn2)cc1	HSP90 refold inh 78, HSF1 inh -81 (no result: ARNT-TACC3 inh) | HSP90 confirm 86 | luciferase ctr 94
